About 83,000 compounds went through this panel and 20% of them were active in at least one assay; those are over-represented in the sample as a whole.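 Note: values are percent growth. 100 is the growth of untreated cells, values between 100 and 0 indicate rising inhibition; between -100 and 0 indicates cell death.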 Unmarked numbers belong to inactive results. Calls of active or inactive are those of the source. The calls were made as follows: active = growth percent below 10; inactive = the rest.

What all share (assay): NCI-60 one-dose screen, 48 h (100 = growth as untreated, 0 = no growth, -100 = all killed)
Common to all, as to conditions: 10 µM unless noted

Assay [1] has as its system SR leukemia.
Assay [2] deals with RPMI-8226 leukemia.
For assay [3], the system named is OVCAR-8 ovarian.
Assay [4] has as its system OVCAR-5 ovarian.
Assay [5] deals with OVCAR-4 ovarian.
In assay [6] the test system is SK-OV-3 ovarian.
The subject of assay [7] is IGROV1 ovarian.
For assay [8], the system named is OVCAR-3 ovarian.
Assay [9] has as its system HS 578T breast.
Assay [10] relates to NCI/ADR-RES ovarian.
The subject of assay [11] is T-47D breast.
Assay [12] has as its system BT-549 breast.
In assay [13] the test system is MDA-MB-435 melanoma.
The test system of assay [14] is SW-620 colon.
Assay [15] relates to MCF7 breast.
The test system of assay [16] is HCT-116 colon.
In assay [17] the test system is HCC-2998 colon.
Assay [18] concerns KM12 colon.

Consider `CC1(C)NCCC[C@]2(C)[C@H]3CC[C@@H]4[C@H]5[C@H](C(=O)/C=C/c6ccccn6)CC[C@]5(CO)CC[C@@]4(C)[C@]3(C)CC[C@@H]12`, for which the growth in [1] was -19.6% (active); in [2], -13.1% (active); in [3], 47.6%; in assay [4], 97.9%; in assay [5], 35.9%; in [6], 82.2%. In addition, the growth is 63.4% in assay [7]; 40.9% in [8]; 70.8% in assay [9]; 76.8% in assay [10]; 30.7% in assay [11]; 64.6% in assay [12]. The growth in [13] was 57.3%; in assay [14] it was -51% (active); in [15] it was 20.3%; in [16], -7.47% (active); in assay [17], 47.9%; in assay [18] it was 25.5%.
Consider `Nc1nc2c3ccncc3cc(-c3cccc(Cl)c3)c2c2cnccc12`, for which the growth in [1] is 9.04% (active); in [2], 5.57% (active); in assay [3] it was 24.1%; in assay [4], 61.2%; in assay [5], 65.6%; in [6], 61.9%. Moreover, the growth in assay [7] is 59%; in [8] it was 54.6%; in [9], 35.5%; in assay [10] it was 30.6%; in assay [11], 32%; in assay [12], 37%. Further, the growth was 66.8% in [13]; 36.5% in assay [14]; 33.4% in assay [15]; 5.95% (active) in [16]; 74.9% in [17]; 46.2% in assay [18].
Regarding `Cc1nn2c(-c3nc4cc(Cl)c(Cl)cc4[nH]3)c(-c3ccc(F)cc3)nc2s1`, the growth in [1] is 41.1%; in assay [2], 20.6%; in assay [3], 8.25% (active); in assay [4], 23.8%; in assay [5], -60% (active); in assay [6], -73.1% (active). In addition, the growth in assay [7] was 21.2%; in assay [8], -13.2% (active); in [9], 1.04% (active); in assay [10] it was 21.4%; in assay [11], -0.149% (active); in [12], 44.2%. Also, the growth in [13] is 26.6%; in assay [14], 39.5%; in assay [15], 40.1%; in assay [16] it was 2.83% (active); in assay [17] it was 75.8%; in assay [18], 39.3%.
For the compound `CCCCn1c(-c2ccc(O)cc2)cn2c3c(=O)[nH]c(=O)n(C)c3nc12`, the growth in [1] was 31.1%; in assay [2], 84.7%; in assay [3], 91.7%; in assay [4], 111%; in [5], 82.2%; in assay [6] it was 77.9%. Besides, the growth in assay [7] is 72.9%; in [8], 89.8%; in [9] it was 82.6%; in assay [10], 90.1%; in [11] it was 64.6%; in [12], 76.5%. Besides, the growth in assay [13] was -13.1% (active); in [14] it was 36.6%; in [15], 41.7%; in [16], 45.4%; in assay [17], 72.3%; in assay [18] it was 59.9%.
For `COc1ccc(-c2nc3c(c(C)nn3-c3ccc(F)cc3)c(=O)[nH]2)cc1`, the growth in assay [1] is 15.9%; in [2] it was 89.8%; in assay [3], 60.7%; in assay [4], 85.9%; in [5], -39.3% (active); in [6], 31.5%. Moreover, the growth in [7] was 53.8%; in assay [8], 55%; in assay [9], 63.4%; in [10], 63.9%; in [11], 20.2%; in assay [12], 76.3%. For the same compound, the growth in [13] was 74.7%; in assay [14] it was 74.6%; in assay [15], 73.7%; in [16] it was 48.5%; in assay [17], 98.4%; in [18], 84.4%.
`Cc1ccc(-c2nn(Cc3cn(-c4cc(C)nc5ccccc45)nn3)c3ncnc(N)c23)cc1`: the growth in assay [1] was 61.6%; in [2], 35.6%; in assay [3] it was 62.5%; in assay [4], 57.9%; in assay [5], 51.7%; in assay [6] it was 56.5%. The growth is 15.5% in [7]; 53.1% in [8]; 18.2% in assay [9]; 59.7% in assay [10]; 19.6% in assay [11]; 64.4% in [12]. Further, the growth in assay [13] is 50.2%; in assay [14], 82.4%; in assay [15] it was 34.6%; in assay [16], 53.8%; in [17], 76.4%; in assay [18], 74.4%.
Turning to `COc1ccc2c3c(c4ccccc4cc13)C(=O)N(CCN(C)CCN)C2=O`, the growth was -31.8% (active) in assay [1]; -45.1% (active) in [2]; -52.5% (active) in assay [3]; -65.9% (active) in assay [4]; -79.4% (active) in [5]; -6.29% (active) in assay [6]. Further, the growth in assay [7] was -48.4% (active); in assay [8] it was -62.5% (active); in [9], 24.8%; in assay [10] it was -7.12% (active); in assay [11], 6.79% (active); in [12] it was 26.1%. The growth in [13] is -92.6% (active); in assay [14], -66.5% (active); in assay [15], -88.2% (active); in assay [16], -94.8% (active); in assay [17] it was -80.2% (active); in assay [18], -68.6% (active).
Take `O=C1c2ccccc2NC(c2cn(-c3ccccc3)nc2-c2cccnc2)N1Cc1ccccc1` (centres undefined): the growth in [1] is 78.8%; in assay [2] it was 76.5%; in assay [3] it was 98.3%; in assay [4], 91.5%; in assay [5], 92.2%; in [6] it was 117%. In addition, the growth in assay [7] is 76.5%; in assay [8], 102%; in assay [9] it was 96.2%; in [10], 97.3%; in [11], 75%; in assay [12] it was 105%. The growth in assay [13] is 108%; in [14], 105%; in assay [15], 89.3%; in assay [16], 95.5%; in [17], 97.2%; in [18], 91.5%.

(Values after PubChem BioAssay (NCI).)
